# Results as given in the supplement of paper PMC9262897, “Low-cost anti-mycobacterial drug discovery using engineered E. coli” (Nature Communications, 2022).
# Structures can show the parent of a compound that is named as a salt. ± gives the standard deviation of the averaged measurements.
# Tested on: E. coli TESEC Alr+ wild-type control
# Test: growth (OD600 after 10 h); higher = more growth (less inhibition)
# Conditions: compound 0.1 mM; raw OD600 reference: median of DMSO wells 0.49, cell-free background 0.052
# Description: (§1)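 TESEC Mtb Alr E. coli (ΔaraC ΔtolC ΔentC Δalr ΔdadX, arabinose-inducible Mtb Alr) or the Alr+ wild-type control strain, grown in defined M9-fructose medium without D-alanine in 96-well plates with Prestwick library compounds at 0.1 mM and 1% DMSO. Low Alr induction is 0.1 µM arabinose and high induction is 10 mM arabinose.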
row,SMILES,growth
1,O=C1c2ccccc2S(=O)(=O)N1CCCCN1CCN(c2ncccn2)CC1 [Ipsapirone],0.551 ± 0.04
2,COc1ccc(-c2cc(=S)ss2)cc1 [Anethole-trithione],0.616 ± 0.027
3,CCCc1nc2c(C)cc(-c3nc4ccccc4n3C)cc2n1Cc1ccc(-c2ccccc2C(=O)O)cc1 [Telmisartan],0.505 ± 0.043
4,CSc1ccc2c(c1)N(CCC1CCCCN1C)c1ccccc1S2 (stereo not drawn) [Thioridazine hydrochloride],0.0484 ± 0.00036
5,CCOC(=O)c1ccc(N)cc1 [Benzocaine],0.432 ± 0.0086
6,Cc1cc2c(cc1S(N)(=O)=O)S(=O)(=O)CCC2 [Meticrane],0.423 ± 0.008
7,CC(C)COCC(CN(Cc1ccccc1)c1ccccc1)N1CCCC1 (stereo not drawn) [Bepridil hydrochloride],0.04887 ± 0.00032
8,NC[C@H]1O[C@H](O[C@H]2[C@H](O[C@@H]3O[C@H](CO)[C@@H](O)[C@H]3O)[C@@H](O)[C@H](N)C[C@@H]2N)[C@H](N)[C@@H](O)[C@@H]1O [Ribostamycin sulfate salt],0.549 ± 0.058
9,N=C(N)NS(=O)(=O)c1ccc(N)cc1 [Sulfaguanidine],0.431 ± 0.022

# Tested on: E. coli TESEC Mtb Alr
# Test: as above
# Conditions: arabinose 100 nM; compound 0.1 mM; raw OD600 reference: median of DMSO wells 0.413, cell-free background 0.052
# Description: as §1
row,SMILES,growth
1,CN1CCc2cccc3c2[C@H]1Cc1ccc(O)c(O)c1-3 [R(-) Apomorphine hydrochloride hemihydrate],0.407 ± 0.0077
2,CN1CCCN(C(c2ccccc2)c2ccc(Cl)cc2)CC1 (stereo not drawn) [Homochlorcyclizine dihydrochloride],0.413 ± 0.0053
3,Cc1ncc(CO)c(CO)c1O [Pyridoxine hydrochloride],0.428 ± 0.0097
4,O=C(NCC(O)CO)c1c(I)c(C(=O)NCC(O)CO)c(I)c(N(CCO)C(=O)CO)c1I (stereo not drawn) [Ioversol],0.408 ± 0.015
5,C[C@@H]1[C@H](O)[C@@H](C)/C=C/C=C/C=C/C=C/C=C/C=C/C=C/[C@H](O[C@@H]2O[C@H](C)[C@@H](O)[C@H](N)[C@@H]2O)C[C@@H]2O[C@](O)(C[C@@H](O)C[C@@H](O)[C@H](O)CC[C@@H](O)C[C@@H](O)CC(=O)O[C@H]1C)C[C@H](O)[C@H]2C(=O)O [Amphotericin B],0.433 ± 0.022
6,C=Cc1c(C)c2cc3nc(cc4[nH]c(cc5nc(cc1[nH]2)C(C)=C5CCC(=O)O)c(CCC(=O)OC)c4C)[C@@]1(C)C3=CC=C(C(=O)OC)C1C(=O)OC.C=Cc1c(C)c2cc3nc(cc4[nH]c(cc5nc(cc1[nH]2)C(C)=C5CCC(=O)OC)c(CCC(=O)O)c4C)[C@@]1(C)C3=CC=C(C(=O)OC)C1C(=O)OC (stereo partly drawn) [Verteporfin],0.556 ± 0.057
7,CC(C)C[C@H](NC(=O)[C@@H](O)[C@H](N)Cc1ccccc1)C(=O)O [Ubenimex],0.396 ± 0.011
8,CC(COc1ccccc1)N(CCCl)Cc1ccccc1 (stereo not drawn) [Phenoxybenzamine hydrochloride],0.396 ± 0.0062
9,CN(C)CCCOc1nn(Cc2ccccc2)c2ccccc12 [Benzydamine hydrochloride],0.404 ± 0.0075
10,CC1CS(=O)(=O)CCN1/N=C/c1ccc([N+](=O)[O-])o1 (stereo not drawn) [Nifurtimox],0.0469 ± 0.00035
11,NCC[C@H](O)C(=O)N[C@@H]1C[C@H](N)[C@@H](O[C@H]2O[C@H](CN)[C@@H](O)[C@H](O)[C@H]2O)[C@H](O)[C@H]1O[C@H]1O[C@H](CO)[C@@H](O)[C@H](N)[C@H]1O [Amikacin hydrate],0.0563 ± 0.0034
12,"Cc1cn([C@H]2C[C@H](N=[N+]=[N-])[C@@H](CO)O2)c(=O)[nH]c1=O [Zidovudine, AZT]",0.166 ± 0.012
13,NC1CCN(c2nc3c(cc2F)c(=O)c(C(=O)O)cn3-c2ccc(F)cc2F)C1 (stereo not drawn) [Tosufloxacin hydrochloride],0.05307 ± 0.00025
14,CC[C@H](C)C(=O)O[C@H]1C[C@H](O)C=C2C=C[C@H](C)[C@H](CC[C@@H](O)C[C@@H](O)CC(=O)O)[C@H]21 [Pravastatin],0.4188 ± 0.0036
15,CC(NCCC(c1ccccc1)c1ccccc1)c1ccccc1 (stereo not drawn) [Fendiline hydrochloride],0.4097 ± 0.0034
16,CCN1CCCC(OC(=O)C(c2ccccc2)c2ccccc2)C1 (stereo not drawn) [Piperidolate hydrochloride],0.4174 ± 0.0019
17,COc1ccc(C(=O)NCc2ccc(OCCN(C)C)cc2)cc1OC [Itopride],0.407 ± 0.015
18,CCCCOc1ccc(C(=O)CCN2CCCCC2)cc1 [Dyclonine hydrochloride],0.408 ± 0.0048
19,CC(C)C(=O)c1c(C(C)C)nn2ccccc12 [Ibudilast],0.401 ± 0.0083
20,"CC(O)(P(=O)(O)O)P(=O)(O)O [Etidronic acid, disodium salt]",0.415 ± 0.021

row,SMILES,growth
1,Nc1ccc(O)c(C(=O)O)c1 [Mesalamine],0.416 ± 0.0084
2,CC=CC1=C(C(=O)O)N2C(=O)[C@@H](NC(=O)[C@H](N)c3ccc(O)cc3)[C@H]2SC1 [Cefprozil],0.414 ± 0.017
3,O=C(OCC(O)CO)c1ccccc1Nc1ccnc2cc(Cl)ccc12 (stereo not drawn) [Glafenine hydrochloride],0.384 ± 0.022
4,CC1Cc2ccccc2N1NC(=O)c1ccc(Cl)c(S(N)(=O)=O)c1 (stereo not drawn) [Indapamide],0.425 ± 0.014
5,CN(C)CCN1C(=O)c2ccccc2N(C)c2ccccc21 [Dibenzepine hydrochloride],0.415 ± 0.0072
6,CO[C@@]1(NC(=O)Cc2cccs2)C(=O)N2C(C(=O)O)=C(COC(N)=O)CS[C@@H]21 [Cefoxitin sodium salt],0.0456 ± 0.00026
7,CCC1(c2ccccc2)NC(=O)N(C)C1=O (stereo not drawn) [Mephenytoin],0.427 ± 0.0055
8,CCN(CC)CC#CCOC(=O)C(O)(c1ccccc1)C1CCCCC1 (stereo not drawn) [Oxybutynin chloride],0.398 ± 0.031
9,COC(=O)[C@H](c1ccccc1Cl)N1CCc2sccc2C1 [Clopidogrel],0.38 ± 0.016
10,CN(C)CCOc1ccc(/C(=C(/CCCl)c2ccccc2)c2ccccc2)cc1 [Toremifene],0.0666 ± 0.015
11,O=C1c2ccccc2S(=O)(=O)N1CCCCN1CCN(c2ncccn2)CC1 [Ipsapirone],0.4 ± 0.0047
12,COc1ccc(-c2cc(=S)ss2)cc1 [Anethole-trithione],0.4304 ± 0.0029
13,CCCc1nc2c(C)cc(-c3nc4ccccc4n3C)cc2n1Cc1ccc(-c2ccccc2C(=O)O)cc1 [Telmisartan],0.283 ± 0.052
14,CSc1ccc2c(c1)N(CCC1CCCCN1C)c1ccccc1S2 (stereo not drawn) [Thioridazine hydrochloride],0.178 ± 0.21
15,CCOC(=O)c1ccc(N)cc1 [Benzocaine],0.4093 ± 0.00068
16,Cc1cc2c(cc1S(N)(=O)=O)S(=O)(=O)CCC2 [Meticrane],0.408 ± 0.0074
17,CC(C)COCC(CN(Cc1ccccc1)c1ccccc1)N1CCCC1 (stereo not drawn) [Bepridil hydrochloride],0.304 ± 0.21
18,NC[C@H]1O[C@H](O[C@H]2[C@H](O[C@@H]3O[C@H](CO)[C@@H](O)[C@H]3O)[C@@H](O)[C@H](N)C[C@@H]2N)[C@H](N)[C@@H](O)[C@@H]1O [Ribostamycin sulfate salt],0.42 ± 0.011
19,N=C(N)NS(=O)(=O)c1ccc(N)cc1 [Sulfaguanidine],0.41 ± 0.016
